About 8,800 targets were measured; listed, in parts, are those with a hit and a random draw of the rest. About 0.5% of all pairs of compound and target were hits. Values without a mark were called inactive.

Common to all, as to test: log2 fold change, soluble protein after heating vs DMSO (PISA); higher = thermal stabilisation; K562 lysate, 10 uM; active = over 0.2 and 3.5 SD of the protein, either way, in both replicates (recomputed)
Compound in assay [1]: CCCS(=O)(=O)Nc1ccc(F)c(C(=O)c2c[nH]c3ncc(-c4ccc(Cl)cc4)cc23)c1F [vemurafenib]
The procedure, abridged:
(§1)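 A 30 min treatment with 10 μM compound was applied to crude K562 extract at 1 mg/mL protein in PBS pH 7.4 with 1 mM MgCl2. Heating for 3 min spanned 48°C-58°C, after which aliquots were pooled, adjusted to 0.5% NP-40 at 4°C and spun at 21,000xg for 90 min. TMTpro 16plex LC-MS/MS of the supernatant, with channel sums equalised, gave values recorded as log-two fold change in thermal stability against solvent controls, from duplicates.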

Compound in assay [2]: CCCS(=O)(=O)Nc1ccc(F)c(C(=O)c2c[nH]c3ncc(Cl)cc23)c1F
In a few lines:
as §1

Compound in assay [3]: CCN(CCCOc1ccc2c(Nc3cc(CC(=O)Nc4cccc(F)c4)[nH]n3)ncnc2c1)CCOP(=O)(O)O [barasertib]
The procedure, abridged:
as §1

Compound in assay [4]: CC[C@@H]1C(=O)N(C)c2cnc(Nc3ccc(C(=O)NC4CCN(C)CC4)cc3OC)nc2N1C1CCCC1
In a few lines:
as §1

Compound in assay [5]: CC[C@@H]1C(=O)N(C)c2cnc(Nc3ccc(C(=O)N[C@H]4CC[C@H](N5CCN(CC6CC6)CC5)CC4)cc3OC)nc2N1C(C)C [volasertib]
In a few lines:
as §1

Compound in assay [6]: CCn1c(C(=O)N(C2CC2)C2CC2)cc2c3c(ncn3C)c(Nc3cc(C)n(C)n3)nc21
In a few lines:
as §1

Compound in assay [7]: CCn1cc(-c2ccnc3[nH]c(-c4cccc(CN(C)C)c4)cc23)c(-c2ccc(NC(=O)N(C)C)cc2)n1
The procedure, abridged: as §1

Compound in assay [8]: CN1CCC(CNc2ccc3ncc(-c4cccc(OC(F)(F)F)c4)n3n2)CC1
In a few lines:
as §1

Compound in assay [9]: CN1CCN(CCOc2cc(OC3CCOCC3)c3c(Nc4c(Cl)ccc5c4OCO5)ncnc3c2)CC1 [saracatinib]
In a few lines:
as §1

Compound in assay [10]: CN1CCN(c2nc(C3=C(c4c[nH]c5ccccc45)C(=O)NC3=O)c3ccccc3n2)CC1 [sotrastaurin]
In a few lines:
as §1

Compound in assay [11]: CN1CC[C@H](c2c(O)cc(O)c3c(=O)cc(-c4ccccc4Cl)oc23)[C@H](O)C1 [alvocidib]
In a few lines:
as §1

Compound in assay [12]: CN1CCc2c(c3ccccc3n2Cc2ccc(C(=O)NO)cc2)C1 [Tubastatin A]
The procedure, abridged: as §1

Compound in assay [13]: CNC(=O)C1=CC=CC=C1NC2=NC(=NC=C2Cl)NC3=C(C=C(C=C3)N4CCOCC4)OC
The procedure, abridged: as §1

Compound in assay [14]: CNC(=O)c1ccc(Nc2ncc(C(F)(F)F)c(NCc3nccnc3N(C)S(C)(=O)=O)n2)cc1 [defactinib]
In a few lines:
as §1

Compound in assay [15]: CNc1nc(-c2ccc3c(N)n[nH]c3c2)cc(N2C[C@@H](C(=O)NC3CCCCC3)CC[C@H]2C)n1
In a few lines:
as §1

Compound in assay [16]: COC(=O)N[C@@H](C)CNc1nccc(-c2cn(C(C)C)nc2-c2cc(Cl)cc(NS(C)(=O)=O)c2F)n1 [encorafenib]
In a few lines: as §1

Compound in assay [17]: COC(=O)[C@H](CCSC)NC(=O)C1=C(C=C(C=C1)NC[C@H](CS)N)C2=CC=CC=C2
In a few lines: as §1

Compound in assay [18]: COc1cc2nc(-c3cc(F)ccc3O)nc(N[C@@H]3CNC[C@H]3C(C)(C)O)c2cc1OC
The procedure, abridged: as §1

Compound in assay [19]: COc1cc(Nc2ncc3c(n2)-c2ccc(Cl)cc2C(c2c(F)cccc2OC)=NC3)ccc1C(=O)O [alisertib]
In a few lines:
as §1

Compound in assay [20]: COc1cc2ncnc(Nc3ccc(F)c(Cl)c3)c2cc1OCCCN1CCOCC1 [gefitinib]
In a few lines: as §1

UniProt Q9Y4D7, sequence (Q9Y4D7 whole entry, looked up): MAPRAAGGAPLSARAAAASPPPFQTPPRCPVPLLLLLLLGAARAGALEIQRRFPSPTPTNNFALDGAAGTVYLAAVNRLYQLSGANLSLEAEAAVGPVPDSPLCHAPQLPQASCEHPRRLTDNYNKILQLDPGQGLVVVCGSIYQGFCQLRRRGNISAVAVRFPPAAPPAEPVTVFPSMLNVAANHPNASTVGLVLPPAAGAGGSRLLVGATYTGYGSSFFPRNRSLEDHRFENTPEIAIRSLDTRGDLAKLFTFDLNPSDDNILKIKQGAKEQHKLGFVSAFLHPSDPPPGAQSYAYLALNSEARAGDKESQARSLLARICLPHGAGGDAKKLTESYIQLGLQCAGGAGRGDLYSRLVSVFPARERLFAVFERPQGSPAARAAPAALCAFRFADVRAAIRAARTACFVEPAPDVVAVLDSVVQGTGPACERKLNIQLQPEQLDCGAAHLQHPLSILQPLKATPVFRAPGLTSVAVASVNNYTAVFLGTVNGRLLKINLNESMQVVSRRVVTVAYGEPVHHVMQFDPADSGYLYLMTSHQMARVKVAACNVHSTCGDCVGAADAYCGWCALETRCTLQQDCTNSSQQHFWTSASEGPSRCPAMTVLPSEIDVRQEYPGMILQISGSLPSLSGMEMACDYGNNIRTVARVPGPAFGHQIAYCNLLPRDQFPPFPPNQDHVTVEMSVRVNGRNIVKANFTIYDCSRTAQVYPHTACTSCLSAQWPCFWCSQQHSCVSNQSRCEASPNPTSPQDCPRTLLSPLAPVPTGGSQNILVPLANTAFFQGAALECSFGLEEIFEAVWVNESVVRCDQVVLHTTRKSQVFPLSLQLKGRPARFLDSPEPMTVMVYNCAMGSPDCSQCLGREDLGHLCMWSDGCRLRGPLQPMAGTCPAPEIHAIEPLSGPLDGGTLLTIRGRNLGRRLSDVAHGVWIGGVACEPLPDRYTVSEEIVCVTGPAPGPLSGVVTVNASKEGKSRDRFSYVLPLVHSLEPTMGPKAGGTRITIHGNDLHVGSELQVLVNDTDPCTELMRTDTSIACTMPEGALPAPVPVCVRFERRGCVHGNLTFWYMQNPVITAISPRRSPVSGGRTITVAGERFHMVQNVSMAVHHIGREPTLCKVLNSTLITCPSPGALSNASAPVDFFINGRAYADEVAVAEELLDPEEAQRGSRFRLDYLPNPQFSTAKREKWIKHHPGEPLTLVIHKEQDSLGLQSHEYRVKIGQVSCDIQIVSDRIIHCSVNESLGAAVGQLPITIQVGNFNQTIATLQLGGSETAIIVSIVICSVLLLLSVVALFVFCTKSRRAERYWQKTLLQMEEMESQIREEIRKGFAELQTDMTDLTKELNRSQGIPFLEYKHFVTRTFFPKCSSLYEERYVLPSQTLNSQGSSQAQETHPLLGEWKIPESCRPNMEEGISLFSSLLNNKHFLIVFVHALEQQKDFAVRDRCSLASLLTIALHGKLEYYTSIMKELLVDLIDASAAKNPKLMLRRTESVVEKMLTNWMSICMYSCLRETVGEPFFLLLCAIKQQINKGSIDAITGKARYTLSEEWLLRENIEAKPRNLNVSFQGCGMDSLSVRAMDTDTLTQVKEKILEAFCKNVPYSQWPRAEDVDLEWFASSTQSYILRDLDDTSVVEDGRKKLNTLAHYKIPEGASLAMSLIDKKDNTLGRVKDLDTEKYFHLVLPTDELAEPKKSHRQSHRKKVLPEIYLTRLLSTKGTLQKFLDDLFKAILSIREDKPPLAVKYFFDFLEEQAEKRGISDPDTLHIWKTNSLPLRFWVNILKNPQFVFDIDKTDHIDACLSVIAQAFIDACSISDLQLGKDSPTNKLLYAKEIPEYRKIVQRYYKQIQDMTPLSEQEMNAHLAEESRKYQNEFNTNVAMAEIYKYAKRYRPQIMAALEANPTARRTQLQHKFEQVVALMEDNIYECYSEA
UniProt P0C869, sequence (P0C869 whole entry, looked up): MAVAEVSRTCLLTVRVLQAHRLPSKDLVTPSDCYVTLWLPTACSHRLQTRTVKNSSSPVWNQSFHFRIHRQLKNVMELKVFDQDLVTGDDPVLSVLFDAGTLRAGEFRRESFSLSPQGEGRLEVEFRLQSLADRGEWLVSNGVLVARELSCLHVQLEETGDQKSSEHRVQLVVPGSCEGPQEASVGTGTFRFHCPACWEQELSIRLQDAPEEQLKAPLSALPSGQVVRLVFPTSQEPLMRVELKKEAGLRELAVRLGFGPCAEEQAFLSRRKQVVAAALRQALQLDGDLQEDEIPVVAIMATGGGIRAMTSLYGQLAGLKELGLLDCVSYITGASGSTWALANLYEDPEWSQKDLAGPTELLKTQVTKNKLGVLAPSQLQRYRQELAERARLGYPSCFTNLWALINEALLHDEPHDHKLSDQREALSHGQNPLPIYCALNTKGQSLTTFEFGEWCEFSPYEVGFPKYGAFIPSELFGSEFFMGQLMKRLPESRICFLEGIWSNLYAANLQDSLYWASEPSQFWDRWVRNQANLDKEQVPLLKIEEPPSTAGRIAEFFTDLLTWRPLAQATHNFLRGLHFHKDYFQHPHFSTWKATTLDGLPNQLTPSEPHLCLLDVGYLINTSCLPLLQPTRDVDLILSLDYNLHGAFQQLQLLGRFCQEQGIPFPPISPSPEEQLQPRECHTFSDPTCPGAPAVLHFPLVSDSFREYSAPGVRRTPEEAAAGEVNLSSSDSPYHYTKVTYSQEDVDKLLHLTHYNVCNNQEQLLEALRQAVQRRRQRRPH
UniProt Q96S99, sequence (Q96S99 whole entry, looked up): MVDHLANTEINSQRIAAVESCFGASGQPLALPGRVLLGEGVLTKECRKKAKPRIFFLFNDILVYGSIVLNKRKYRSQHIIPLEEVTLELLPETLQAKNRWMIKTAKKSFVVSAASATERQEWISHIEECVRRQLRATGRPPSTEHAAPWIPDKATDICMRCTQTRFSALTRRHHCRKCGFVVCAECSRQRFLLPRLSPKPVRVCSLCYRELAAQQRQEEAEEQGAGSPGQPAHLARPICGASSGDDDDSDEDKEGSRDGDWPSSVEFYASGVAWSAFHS
UniProt O00541, sequence (O00541 whole entry, looked up): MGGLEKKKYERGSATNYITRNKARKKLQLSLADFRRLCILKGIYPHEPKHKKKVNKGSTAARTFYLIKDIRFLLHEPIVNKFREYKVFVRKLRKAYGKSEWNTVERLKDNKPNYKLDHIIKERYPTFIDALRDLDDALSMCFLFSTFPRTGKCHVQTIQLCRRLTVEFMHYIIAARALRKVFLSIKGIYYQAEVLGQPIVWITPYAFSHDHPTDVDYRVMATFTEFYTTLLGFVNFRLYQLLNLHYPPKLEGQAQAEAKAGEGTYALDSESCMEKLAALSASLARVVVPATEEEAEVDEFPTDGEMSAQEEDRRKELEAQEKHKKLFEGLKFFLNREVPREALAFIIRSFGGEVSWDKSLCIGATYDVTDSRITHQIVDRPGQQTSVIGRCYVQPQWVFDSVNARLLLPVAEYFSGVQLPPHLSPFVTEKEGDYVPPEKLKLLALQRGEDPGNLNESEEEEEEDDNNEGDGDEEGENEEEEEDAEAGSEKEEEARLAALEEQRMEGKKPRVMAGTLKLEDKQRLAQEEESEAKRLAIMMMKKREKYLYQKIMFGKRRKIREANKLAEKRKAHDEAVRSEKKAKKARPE
UniProt Q96LW4, sequence (Q96LW4 whole entry, looked up): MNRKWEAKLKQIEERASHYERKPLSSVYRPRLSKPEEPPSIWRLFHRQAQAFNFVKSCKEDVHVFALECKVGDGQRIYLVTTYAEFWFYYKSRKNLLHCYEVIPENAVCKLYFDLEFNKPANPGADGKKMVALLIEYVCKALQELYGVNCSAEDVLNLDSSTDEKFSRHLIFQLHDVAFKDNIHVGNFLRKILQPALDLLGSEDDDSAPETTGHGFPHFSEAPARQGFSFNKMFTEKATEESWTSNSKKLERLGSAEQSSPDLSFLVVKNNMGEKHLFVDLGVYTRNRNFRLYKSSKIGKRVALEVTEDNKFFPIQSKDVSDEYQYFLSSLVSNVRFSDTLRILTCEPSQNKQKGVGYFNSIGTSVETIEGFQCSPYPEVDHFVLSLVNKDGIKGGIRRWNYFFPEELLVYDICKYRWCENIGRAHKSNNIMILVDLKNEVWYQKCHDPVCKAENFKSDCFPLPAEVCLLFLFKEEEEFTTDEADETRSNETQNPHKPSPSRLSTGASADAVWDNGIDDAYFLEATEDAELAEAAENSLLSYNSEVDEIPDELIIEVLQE
UniProt Q15173, sequence (Q15173 whole entry, looked up): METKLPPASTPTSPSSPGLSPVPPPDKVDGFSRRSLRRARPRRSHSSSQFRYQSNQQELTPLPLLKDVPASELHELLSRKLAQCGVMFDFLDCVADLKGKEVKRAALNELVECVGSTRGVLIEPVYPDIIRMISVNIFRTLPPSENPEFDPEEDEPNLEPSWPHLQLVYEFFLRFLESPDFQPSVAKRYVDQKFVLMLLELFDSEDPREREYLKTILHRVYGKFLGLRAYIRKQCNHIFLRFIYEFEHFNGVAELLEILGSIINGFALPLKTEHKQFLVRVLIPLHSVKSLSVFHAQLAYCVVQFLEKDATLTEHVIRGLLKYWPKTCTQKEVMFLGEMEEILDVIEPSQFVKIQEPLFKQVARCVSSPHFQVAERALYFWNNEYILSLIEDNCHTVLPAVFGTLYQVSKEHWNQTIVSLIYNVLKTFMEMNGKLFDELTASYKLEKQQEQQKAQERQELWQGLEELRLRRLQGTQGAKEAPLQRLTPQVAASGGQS
UniProt P41247, sequence (P41247 whole entry, looked up): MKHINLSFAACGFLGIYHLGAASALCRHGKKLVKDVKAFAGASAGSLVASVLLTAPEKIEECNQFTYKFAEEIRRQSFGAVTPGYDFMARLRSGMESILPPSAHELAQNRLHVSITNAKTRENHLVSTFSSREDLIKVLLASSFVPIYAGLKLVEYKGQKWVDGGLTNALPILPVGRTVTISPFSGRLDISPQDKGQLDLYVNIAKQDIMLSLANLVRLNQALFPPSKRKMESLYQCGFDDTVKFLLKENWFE

For the target PPP2R5B (UniProt Q15173), the log2 fold change in assay [1] was -0.036; in [2] it was 0; in assay [3] it was -0.016; in [4], -0.057; in [5], 0.031; in assay [6] it was 0. Also, the log2 fold change in [7] is -0.01; in assay [8], -0.079; in [9], 0.001; in [10], -0.074; in [11], 0.069; in [12], -0.012. Moreover, the log2 fold change in [13] is -0.03; in [14], -0.091; in assay [15] it was -0.056; in [16], -0.017; in assay [17] it was 0.288 (active); in [18], 0.046.

Consider PLA2G4B isoform 6 (UniProt P0C869), for which the log2 fold change in assay [1] is 0.05; in assay [2] it was 0.069; in assay [3], 0.002; in assay [4], 0.144; in assay [5] it was 0.018; in assay [6], -0.191. The log2 fold change in [7] is 0.034; in assay [8] it was -0.014; in [9], 0.101; in assay [10], -0.168; in [11], -0.035; in [12], 0.054. The log2 fold change in assay [13] is -0.032; in assay [14] it was 0.024; in assay [15], 0.051; in assay [16] it was 0.09; in [17] it was 0.177; in assay [19] it was -0.009. Besides, the log2 fold change in assay [18] was 0.073; in assay [20], 0.115.

PES1 (UniProt O00541): the log2 fold change is 0.009 in assay [1]; 0.023 in [2]; -0.019 in assay [3]; -0.074 in assay [4]; -0.04 in assay [5]; 0.017 in [6]. In addition, the log2 fold change in [7] was -0.043; in assay [8], 0.052; in [9] it was 0.007; in assay [10], 0.028; in assay [11] it was -0.017; in [12] it was -0.044. The log2 fold change was 0.05 in assay [13]; 0.005 in assay [14]; 0.017 in assay [15]; 0.006 in assay [16]; 0.35 (active) in assay [17]; 0.028 in assay [19]. The log2 fold change is -0.003 in assay [18] and 0.007 in [20].

In the case of PLEKHF1 (UniProt Q96S99), the log2 fold change in [1] is 0.019; in assay [2] it was -0.008; in [3], 0.004; in [4], -0.004; in assay [5], 0.002; in assay [6], 0.059. For the same target, the log2 fold change in [7] was -0.062; in assay [8] it was 0.018; in assay [9] it was 0.007; in assay [10] it was -0.028; in [11], -0.001; in [12] it was -0.051. Besides, the log2 fold change in [13] was 0.058; in assay [14] it was -0.007; in [15] it was -0.033; in [16], -0.025; in assay [17], -0.009; in assay [19], -0.008. For the same target, the log2 fold change is -0.001 in assay [18] and 0.007 in [20].

For the target PI4KA (UniProt P42356), the log2 fold change in assay [1] was 0.005; in assay [2], 0.014; in assay [3] it was 0; in assay [4], 0.007; in assay [5] it was -0.064; in assay [6], 0.019. Besides, the log2 fold change is -0.069 in assay [7]; 0.164 in assay [8]; 0.016 in assay [9]; 0.056 in assay [10]; -0.006 in [11]; -0.165 in assay [12]. Also, the log2 fold change in [13] is 0.035; in assay [14] it was 0.006; in [15], -0.029; in [16], 0.026; in [17], -0.005; in [19] it was 0.028. For the same target, the log2 fold change was 0.019 in assay [18] and 0 in [20].

PNPLA4 (UniProt P41247): the log2 fold change in assay [1] was 0.098; in [4], 0.002; in assay [6] it was -0.111; in [7], 0.165; in assay [8], 0.414; in assay [9], 0.009. For the same target, the log2 fold change in assay [10] is -0.013; in assay [11], 0.074; in [12], 0.147; in assay [14], -0.148; in [15], -0.17; in assay [16], -0.076. Further, in assay [17], the log2 fold change was 0.125.

For PRIMPOL (UniProt Q96LW4), the log2 fold change is -0.02 in assay [1]; -0.083 in assay [3]; -0.095 in [4]; 0.011 in assay [6]; 0.014 in assay [9]; 0.089 in [10]. The log2 fold change in assay [12] was -0.159; in assay [13], 0.036; in [14] it was 0.076; in [15] it was 0.071; in assay [16] it was 0.055; in assay [17] it was -0.37. The log2 fold change in assay [19] is -0.113; in [20], 0.045.

As for PLXND1 (UniProt Q9Y4D7), the log2 fold change in [3] is 0.045; in assay [6], -0.214; in [9], 0.018; in assay [10], 0.012; in [12] it was 0.111; in assay [13], 0.015. For the same target, the log2 fold change in [15] was -0.123; in assay [19], 0.046; in [20], 0.313.

For the origin of these results see the supplement of paper PMC10849652.
